Measured values from the supplement of paper PMC11417369.
In all, about 25,000 sequences were measured (“ln(normalized median fluorescence intensity)”: median about 7.1, highest 2% from about 10 on). This excerpt belongs to a sample that is enriched for the highest values.

What follows are sequences tested on PfSIP2 AP2 domain 1 (GST-tagged) (assay: gcPBM binding intensity (ln(normalized median fluorescence intensity)); higher = stronger DNA binding).
How it was run: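 GST-tagged P. falciparum DNA-binding domains produced in E. coli were incubated for 1 h on an Agilent 4 × 180k array of primer-extended double-stranded 36-bp intergenic genomic probes with negative controls. Binding intensity is the highest Masliner-normalised natural-log median intensity across replicate spots of either probe orientation, with bound protein detected by Alexa488 anti-GST antibody at 488 nm.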

Compared with “TAATAAGTACCTTTTGCATGTGGCACGCTTTTTTTT [TGCATGCA_site573]”, “TTAACATCTTCGTTGACACACAAAAAAAAAAATAAT [CACACA_site1819]” is higher in “gcPBM binding intensity (ln)” value: 6.75 for the first, 7.1 for the second.

Compared with “ATATAAATACGGTGTGCACACACATAATATATATAT [CACACA_site2271]”, “ATGGATTATACGTGCACACATATATACCAATAAATA [CACACA_site4524]” is higher in “gcPBM binding intensity (ln)” value: 8.98 for the first, 10.5 for the second.

First: TCATATATATTATACACACACATATATAAATATATA [CACACA_site967]
Second: ATAAAATATATATGCACACACATATATATTTCATAC [CACACA_site3547]
The “gcPBM binding intensity (ln)” value of the first is lower: 7.03 for the first, 7.24 for the second.

First: GAAATAATTTCATATACACACATATACATACATACA [CACACA_site1358]
Second: ATAATTTCATAATACGTGCACATAATATATAAAAAA
The “gcPBM binding intensity (ln)” value of the first is lower: 7.5 for the first, 10.5 for the second.

Compared with “TTATAATATGGATACACACACATATATAAATATATA [CACACA_site5314]”, “CATAAAAATGGATACACACACATAATATATATATAT [CACACA_site3619]” is higher in “gcPBM binding intensity (ln)” value: 6.98 for the first, 9.01 for the second.

Compared with “TAATGGATTATACGTGCACACATATATACAAATAAA [CACACA_site8116]”, “TAGGGATTATACCACACACACATACACATAAATATA [CACACA_site3178]” is lower in “gcPBM binding intensity (ln)” value: 10.5 for the first, 7.08 for the second.

First: TATAAATACATACGTACACACAAATATTAAAATATA [CACACA_site5129]
Second: ATGGATTATACGTGCACACATATATACAAATAAATA [CACACA_site640]
The “gcPBM binding intensity (ln)” value of the first is lower: 7.35 for the first, 10.5 for the second.

Going from “AAACATAAATTTTATTGTACATTATATAGAATTTTC [XGTACX_site576]” to “AAATGTTGAAATGATACACACATATATATATATATA [CACACA_site2517]”, the “gcPBM binding intensity (ln)” value rises from 6.81 to 9.59.

Going from “TTATTTATGATATATACACACTAACATTATTTATCC [CACACA_site6720]” to “GAAATTTCCCATATTACACACATACTATGATATATA [CACACA_site5987]”, the “gcPBM binding intensity (ln)” value rises from 6.95 to 7.12.

First: GTGATGGTACAATATACACACTTAAAAAAAAAAAAT [CACACA_site5360]
Second: TTTCTATATTGGCATACATGCAAGAACGAAAAGATT [TGCATGCA_site117]
The “gcPBM binding intensity (ln)” value of the first is higher: 7.17 for the first, 7.09 for the second.

Going from “TATAAAAAAAATTGCACACATATTATACAGGACGAC [CACACA_site701]” to “TTTATTTTTATTTTTGTGCACGGGATTAAATAAAAG [GTGCAC_site9842]”, the “gcPBM binding intensity (ln)” value rises from 7.96 to 10.5.

Compared with TAATATTTTAATTGTGTGCACATTAATATTATAAAA, “TTATTTTATTTTTTTGTGCACATATATATTTATAAA [GTGCAC_site9615]” is higher in “gcPBM binding intensity (ln)” value: 9.3 for the first, 9.43 for the second.

Going from “AAGAAGAAACGGAAAAGTACAAAGAAGAAATAAGTA [XGTACX_site3680]” to “CATACATTATAAGATACATGCATATATCTGAACATA [TGCATGCA_site797]”, the “gcPBM binding intensity (ln)” value rises from 6.85 to 7.02.

First: AACATTATTTTGTGTACACATTCGGTTATATTATAT [CACACA_site5628]
Second: ATACTATTTAAATGGGTGCTAAAAATAACAAAAATT
The “gcPBM binding intensity (ln)” value of the first is lower: 7.31 for the first, 8.88 for the second.

Compared with “TAAATCAAAATAATTTAACACACAATTTTAATACTG [CACACA_site8744]”, AATAAATACTAAATGGTGCAAAATTTTTTAACACTG is higher in “gcPBM binding intensity (ln)” value: 6.67 for the first, 10.7 for the second.

First: TATTAAAATATGTCAGTTCTTAAAAAGTTGATGAGT [GTGCAC_negctrl_site77]
Second: TAATAATAATTAAATTGTACATATAATATAATATAA [XGTACX_site8554]
The “gcPBM binding intensity (ln)” value of the first is higher: 7.17 for the first, 7.15 for the second.

Compared with “TAATATATATGTATGGCACACACGGATAAATATATA [CACACA_site930]”, “TTTTAACAAAAAAAAAGAAAAGAAAAGAAAATAATA [XGTACX_negctrl_site530]” is lower in “gcPBM binding intensity (ln)” value: 7.04 for the first, 6.54 for the second.

Compared with “GAACAAATTAAATAGGTGCATTAACATGTTCTATTT [GTGCAC_site9729]”, “AATTGAATAAATTAAACATGCACAGATGTTCTATTT [TGCATGCA_site692]” is lower in “gcPBM binding intensity (ln)” value: 10.4 for the first, 6.89 for the second.

Going from TAATATAATATATAGGTGCAATATTAACAAAAATTT to “AGTGATACTAATTTTTGTACGCATAAAAGAATATTC [XGTACX_site6055]”, the “gcPBM binding intensity (ln)” value falls from 9.61 to 6.97.

First: ACCTATTTCAAACACACACACACACCCACAAACATA [CACACA_site977]
Second: ACTATTTTCTTCAAAACATGCACCACATAAACATAA [TGCATGCA_site200]
The “gcPBM binding intensity (ln)” value of the first is lower: 7.62 for the first, 10.5 for the second.

Going from “TATAAACATAAAACCAGTACATATATATTTTTCTTC [XGTACX_site212]” to “CGGCTATTTCTATATACATGCATTTAAAAAAAAAAT [TGCATGCA_site354]”, the “gcPBM binding intensity (ln)” value rises from 6.84 to 7.27.

Going from “CCAATGTTTTCTTGTGTACACATCATTAAAGAAAAA [CACACA_site5300]” to “AATAGAAAAAAATAAGTGCATTTTGGTATTCATCAT [GTGCAC_site9614]”, the “gcPBM binding intensity (ln)” value rises from 7.96 to 8.14.

Going from “TATTGTTCTTATTTAGTGCATATATAATATAATATA [GTGCAC_site9827]” to “ATATTTATATATAGTAGTACTTTCAATAATTTAAAT [XGTACX_site7276]”, the “gcPBM binding intensity (ln)” value falls from 9.38 to 7.05.

Going from CATATAATTTTATGGGTGCATTTTTTTGTAAGACCA to “ATAATTTCAATATTTAATATCATATATATATATTTT [GTGCAC_negctrl_site713]”, the “gcPBM binding intensity (ln)” value falls from 11.1 to 6.94.

First: TATATATATATATATATATATATGTATGTGCATTTA [TGCATGCA_negctrl_site53]
Second: TTGTTCTTATTTCATTTTTATATGATATTTCATTAT [CACACA_negctrl_site1619]
The “gcPBM binding intensity (ln)” value of the first is higher: 9.08 for the first, 7.17 for the second.

Compared with “TATATATATATATGGGTGCATTTTTTTGTCCATGTA [GTGCAC_site9868]”, “TTATATGGCTCCATTTGTACGCATCCATGTTTTTAT [XGTACX_site6590]” is lower in “gcPBM binding intensity (ln)” value: 10.7 for the first, 6.99 for the second.

First: TTTTTAATTTCAATGGTGCAGTAATAATATAATAGT
Second: ATTATTTATATTATGGTGCATAATTTTGGGTTTCTT
The “gcPBM binding intensity (ln)” value of the first is higher: 10.5 for the first, 10.2 for the second.

Going from “TCTATTTTTTATATGGTGCATTGTTCTTATTAATAT [GTGCAC_site9392]” to “GTAATTTTATATGGTTGTACATATATATATATATAT [XGTACX_site6659]”, the “gcPBM binding intensity (ln)” value falls from 10.5 to 9.68.

Going from “TTTATTTTAAAATATAGTACGCAAATAAAAATAAAT [XGTACX_site7783]” to “AAATTTATTTCTGTGTGTCCACAAAAAAAAATCTTT [XGTACX_site691]”, the “gcPBM binding intensity (ln)” value falls from 7.33 to 6.91.

“TTTTTTTTTTTCTTTGCACACAGATAACTTGAAATT [CACACA_site2184]” was tested, and the “gcPBM binding intensity (ln)” value was 7.2.
